According to the OligoGym collection:

biological target: SPESP1; experiment: pooled miR-30 sensor sort-seq; sequence = guide strand; conditions: shRNA
Note: reference of the scale not given here.

Sequence | sensor-assay potency score (higher = more potent)
TCCATGTGTAACTAGCTCCTTA | -0.658
TTGTTTGGTTTGATCGACCAGA | -0.327
TATTGAATACTGTAGCAGCTTT | -0.369
TTGTTTTTAATTTATGTTCTGC | 0.0799
TTGTTTTGCAGCTGGCTCCGGC | -0.682
ATGTATTGAATACTGTAGCAGC | -1.16
TAGATGATTCAGTAACAACTGG | -0.346

biological target: SPINK5; experiment: as above; conditions: shRNA

Sequence | sensor-assay potency score (higher = more potent)
TTATTGATGTGCATCTTGCCAT | -0.0441
TTGTATAGAACTTTCCATCAGC | -0.111
TTGTGCATCCAAGTCTTCCATC | -1.09
TTGAGAAGCTCTAACATGGGAT | -0.174
TTGAAAAAATTTCTTATCCTGG | -0.827
TTTAAAATCATCACAATTCAGC | -0.669
TTTCTTTTGCTTCTTGCTGGAA | -0.544
ATACTCAGCACATTCGTCCTGA | 0.519
TTGCTCTTGCTCTTTCTTCTTG | -0.499
TTTTCTTGAAGCTTTGCCCTTT | 0.275
TCTCTTTTGACTTTTGCTCTGG | -0.0301
TTTTGTTTCTAGCTCGTGCTTC | 0.162

biological target: SPINK6; experiment: as above; conditions: shRNA

Sequence | sensor-assay potency score (higher = more potent)
ACAGTCAACCTGTCCTCCCTGA | -0.55
TGAATTAAAGGAATCCACCAGC | -0.148
TTAGGCTAATCTTTCCACCACT | -0.87
TAGACATACATTGAACTCCTCA | -0.369
TGCTTTAGGCTAATCTTTCCAC | -0.643
TATTGCCATATGTCTGGCCATC | -1.73
TTCCCGAGTGCAGTAGACCTTG | -0.732
TTAGATTCCCGAGTGCAGTAGA | 0.5
TTTATTGCCATATGTCTGGCCA | -0.38
TAAAAAGCAGAAAAGAGCCAGA | -0.281
GAACTCACCACAGTCAACCTGT | -0.413
TAATCTTTCCACCACTTTTCAC | -1.05

biological target: SPOCK1; experiment: as above; conditions: shRNA

Sequence | sensor-assay potency score (higher = more potent)
ATATTCTAGGTCATCCAGCAGG | -0.735
TTTGTCATCATCCTCATCCTCA | 0.0865
TCATAGTTCATGTCCAACTTGT | 0.349
TTGCACTTGGATGTGTAGGAGT | -0.759
TTCATATTCTAGGTCATCCAGC | -0.469
TTGTCTAGGAAATTGCCGTGGT | 0.282
TCCAACTTGTTGAACATCCAGC | -1.54
TTGCACTTGACCAAATTCGAAG | -1.14
TATTTGTCCACACACCAGCACT | -1.26
